For seven compounds, outcome and AC50 results are on record in PubChem BioAssay (EPA / NIEHS).

Each structure is given as a SMILES string. The source made the active and inactive calls. How the source made its calls: active means hit-call score of the fitted dose curve at least 0.9, where 1 is the maximum; inactive means score below 0.9.

Test [1] can be described thus: ATG_M_32_CIS: Attagene CIS-FACTORIAL HepG2 Assay for M32 Transcription Factor (Internal Marker) (AID 2282949).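 Further: background control marker of the multiplexed CIS panel rather than a real target.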 The settings on record: HepG2 Attagene cis-factorial M32 reporter, mRNA; actives raise or lower the signal. Summed up: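 HepG2 cells transiently transfected with multiplexed cis-regulated reporter units, dosed 24 h. Reporter mRNA quantified by RT-PCR, 6-FAM labelling, HpaI digestion and capillary electrophoresis; bidirectional fit vs DMSO.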

Test [2] can be described thus: ATG_M_06_CIS: Attagene CIS-FACTORIAL HepG2 Assay for M06 Transcription Factor (Internal Marker) (AID 2282950). The settings on record: HepG2 Attagene CIS-FACTORIAL M06 internal marker reporter; actives raise or lower the signal. Summed up:
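HepG2 cells transiently transfected with cis-regulated multiple reporter transcription units were exposed to chemical for 24 h; reporter mRNA was quantified by RT-PCR, 6-FAM primer labelling, HpaI digestion and capillary electrophoresis, fitted bidirectionally against DMSO.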

Test [3] concerns the target Hypoxia-inducible factor 1-alpha (Homo sapiens) (UniProt Q16665). The test can be described thus: ATG_HIF1a_CIS: Attagene CIS-FACTORIAL HepG2 Assay for human Hypoxia Inducible Factor 1 (HIF1A) (AID 2282951). The note with it: HepG2 Attagene cis-factorial HIF1a reporter transcription; actives raise or lower the signal. Summed up:
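In this multiplexed cell assay, HepG2 cells bearing transfected cis reporters are dosed for 24 h and reporter mRNA is read by RT-PCR plus capillary electrophoresis; signal increases and decreases are both scored against DMSO.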

Test [4] addresses Hepatocyte nuclear factor 6 (Homo sapiens) (UniProt Q9UBC0). Kind of test: ATG_HNF6_CIS: Attagene CIS-FACTORIAL HepG2 Assay for human Hepatocyte Nuclear Factor 6 (HNF6) (AID 2282952). The note with it: HepG2 Attagene cis-factorial HNF6 reporter transcription; actives raise or lower the signal. The method in brief: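 HepG2 cells transiently transfected with cis-element-driven multiplexed reporter units measuring endogenous transcription factor activity. After 24 h exposure, reporter mRNA quantified by RT-PCR, FAM-labelled fragments and capillary electrophoresis; bidirectional fitting versus DMSO.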

Test [5] concerns the target Heat shock factor protein 1 (Homo sapiens) (UniProt Q00613). The test can be described thus: ATG_HSE_CIS: Attagene CIS-FACTORIAL HepG2 Assay for human Heat Shock Transcription Factor 1 (HSE) (AID 2282953). The settings on record: HepG2 HSE cis-reporter, Attagene RNA transcription; actives raise or lower the signal. The method in brief:
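HepG2 cells transiently transfected with multiple reporter transcription units under cis-regulatory promoter control, measuring endogenous transcription factor activity. After 24 h chemical exposure, reporter mRNA quantified by RT-PCR, fluorescent labelling, HpaI digestion and capillary electrophoresis; bidirectional fit versus DMSO.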

The nature of test [6]: ATG_MRE_CIS: Attagene CIS-FACTORIAL HepG2 Assay for human Metal Responsive Element (MRE) (AID 2282954). The settings on record: HepG2 MRE cis-reporter transcription, Attagene multiplex; actives raise or lower the signal. Summed up: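 Step one: transfect HepG2 with cis-regulated reporter units. Step two: dose 24 h. Step three: isolate RNA, RT-PCR, 6-FAM label, HpaI digest, capillary electrophoresis. Fit bidirectionally to DMSO.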

A short description of test [7]: ATG_PBREM_CIS: Attagene CIS-FACTORIAL HepG2 Assay for human Phenobarbital-responsive Enhancer Module (PBREM) (AID 2282955). The settings on record: HepG2 PBREM cis-reporter, Attagene multiplexed transcription; actives raise or lower the signal. The method in brief: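 After a 24 h incubation with test chemical, transfected HepG2 cells yield total RNA; reporter-specific RT-PCR products are fluorescently labelled, HpaI-digested and resolved by capillary electrophoresis against ROX size standards.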

The target of test [8] is Paired box protein Pax-6 (Homo sapiens) (UniProt P26367). Kind of test: ATG_Pax6_CIS: Attagene CIS-FACTORIAL HepG2 Assay for human Paired Box 6 (PAX6) (AID 2282956). The settings on record: HepG2 CIS-FACTORIAL PAX6 reporter transcription, RNA readout; actives raise or lower the signal. The method in brief: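 HepG2 cells transiently transfected with multiplexed cis-promoter reporter units (endogenous TF activity) were dosed for 24 h. Reporter mRNA was quantified by RT-PCR, 6-FAM labeling, HpaI digestion and capillary electrophoresis; bidirectional fitting versus DMSO baseline.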
Paired box protein Pax-6 (Homo sapiens), sequence (P26367 whole entry, looked up): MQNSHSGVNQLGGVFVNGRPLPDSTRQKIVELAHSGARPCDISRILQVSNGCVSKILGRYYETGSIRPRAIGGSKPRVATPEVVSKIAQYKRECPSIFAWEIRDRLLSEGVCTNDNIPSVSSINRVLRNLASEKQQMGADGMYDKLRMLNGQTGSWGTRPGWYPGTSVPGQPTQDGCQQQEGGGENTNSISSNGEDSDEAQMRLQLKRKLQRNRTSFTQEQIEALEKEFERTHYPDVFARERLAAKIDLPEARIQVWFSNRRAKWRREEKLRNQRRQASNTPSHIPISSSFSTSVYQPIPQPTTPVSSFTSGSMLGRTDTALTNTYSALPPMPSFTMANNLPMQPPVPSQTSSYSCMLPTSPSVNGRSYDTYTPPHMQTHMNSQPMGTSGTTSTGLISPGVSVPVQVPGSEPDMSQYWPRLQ

Test [9] is described as follows: ATG_PXRE_CIS: Attagene CIS-FACTORIAL HepG2 Assay for human Pregnane X Receptor Element (PXRE) (AID 2282957). The settings on record: HepG2 Attagene CIS-FACTORIAL PXRE reporter, mRNA; actives raise or lower the signal. Summed up: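 HepG2 cells transiently transfected with cis-element-driven multiplexed reporter units; after 24 h chemical exposure, reporter mRNA measured by RT-PCR, 6-FAM labelling, HpaI digestion and capillary electrophoresis. Bidirectional fitting relative to DMSO.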

Test [10] is described as follows: ATG_RORE_CIS: Attagene CIS-FACTORIAL HepG2 Assay for human RAR-related Orphan Receptor Element (RORE) (AID 2282959). The settings on record: HepG2 Attagene cis-factorial RORE reporter, mRNA; actives raise or lower the signal. Summed up: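 Fluorescence intensity of reporter-specific cDNA fragments, separated by capillary electrophoresis, gives the signal. Source: HepG2 liver cells transiently transfected with cis-element reporters and exposed 24 h; DMSO-normalized bidirectional fit.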

Test [11] can be described thus: ATG_Sox_CIS: Attagene CIS-FACTORIAL HepG2 Assay for human SRY-box transcription factor (SOX) (AID 2282960). The settings on record: HepG2 Attagene cis-factorial SOX reporter, mRNA; actives raise or lower the signal. Summed up: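 After 24 h of chemical treatment, transfected HepG2 reporter cells are lysed for total RNA. Transcript levels come from RT-PCR with labelled primer extension and capillary electrophoresis, analysed bidirectionally versus DMSO.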

The target in test [12] is Transcription factor Sp1 (Homo sapiens) (UniProt P08047). The test can be described thus: ATG_Sp1_CIS: Attagene CIS-FACTORIAL HepG2 Assay for human Specificity Protein 1 (Sp1) (AID 2282961). The settings on record: HepG2 Sp1 cis-reporter transcription, actives raise or lower the signal. The method in brief:
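Sp1-driven reporter mRNA, read as capillary electrophoresis fluorescence after RT-PCR, in transiently transfected HepG2 cells dosed for 24 h; signal change in either direction relative to DMSO.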

Test [13] concerns the target Signal transducer and activator of transcription 3 (Homo sapiens) (UniProt P40763). The test can be described thus: ATG_STAT3_CIS: Attagene CIS-FACTORIAL HepG2 Assay for human Signal Transducer and Activator of Transcription 3 (STAT3) (AID 2282963). The settings on record: HepG2, Attagene cis-factorial STAT3 reporter transcription; actives raise or lower the signal. The method in brief:
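Transcript-level reporter assay. HepG2 transient MRTU transfection, 24 h exposure, fluorescence detection after RT-PCR and CE; DMSO baseline.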

Test [14] is described as follows: ATG_TA_CIS: Attagene CIS-FACTORIAL HepG2 Assay for human TA Basal Promoter (AID 2282964). The settings on record: HepG2 Attagene CIS-factorial TA basal promoter reporter; actives raise or lower the signal. The method in brief: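 HepG2 cells transiently transfected with multiplexed cis-promoter reporter units, dosed 24 h. Reporter mRNA measured by RT-PCR, 6-FAM labelling, HpaI digestion and capillary electrophoresis; bidirectional fit versus DMSO baseline, serving as background control.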

Test [15] is described as follows: ATG_TAL_CIS: Attagene CIS-FACTORIAL HepG2 Assay for human TAL Basal Promoter (AID 2282966).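 Further: background control endpoint measuring basal TAL promoter reporter mRNA not a specific factor.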 The settings on record: HepG2 Attagene cis-factorial TAL promoter reporter; actives raise or lower the signal. Summed up:
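HepG2 cells transiently transfected with multiplexed cis-promoter reporter units, dosed 24 h. Reporter mRNA quantified by RT-PCR, 6-FAM labelling, HpaI digestion and capillary electrophoresis; TAL basal promoter serves as background control, fitted bidirectionally versus DMSO.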

Test [16] is described as follows: ATG_TGFb_CIS: Attagene CIS-FACTORIAL HepG2 Assay for human Transforming Growth Factor (TGF) (AID 2282967). The note with it: HepG2 Attagene CIS TGFb reporter, mRNA transcription; actives raise or lower the signal. The method in brief:
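HepG2 cells transiently transfected with cis-promoter-driven multiplexed reporter units; 24 h compound exposure. Reporter mRNA measured by RT-PCR, 6-FAM labeling, HpaI digestion and capillary electrophoresis; bidirectional fit versus DMSO baseline.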

Test [17] is described as follows: ATG_VDRE_CIS: Attagene CIS-FACTORIAL HepG2 Assay for human Vitamin D Receptor Element (VDRE) (AID 2282968). The note with it: HepG2 VDRE cis-reporter transcription, actives raise or lower the signal. Summed up: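 RT-PCR/CE readout of reporter mRNA; HepG2, transient transfection, 24 h dosing; DMSO baseline; bidirectional analysis.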
Test [18] is described as follows: ATG_PPRE_CIS: Attagene CIS-FACTORIAL HepG2 Assay for human Peroxisome Proliferator-activated Response Element (PPRE) (AID 2282958). The note with it: HepG2 PPRE cis-element reporter, Attagene transcription factor profiling; actives raise or lower the signal. The method in brief:
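Multiplexed reporter transcription units under cis-regulatory promoters were transfected into HepG2 cells to capture endogenous factor activity. A 24 h incubation preceded RNA isolation and fluorescent RT-PCR fragment analysis.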

The nature of test [19]: ATG_SREBP_CIS: Attagene CIS-FACTORIAL HepG2 Assay for human Sterol Regulatory Element Binding (SREBP) (AID 2282962). The settings on record: HepG2 Attagene cis-factorial SREBP reporter, mRNA; actives raise or lower the signal. Summed up: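 HepG2 cells transiently transfected with multiplexed cis-element reporter units report endogenous transcription factor activity. After 24 h of chemical exposure, reporter mRNA was quantified by RT-PCR, 6-FAM labelling, HpaI digestion and capillary electrophoresis; bidirectional fits used DMSO as baseline.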

A short description of test [20]: ATG_TCF_b_cat_CIS: Attagene CIS-FACTORIAL HepG2 Assay for human T-Cell-Factor with beta-catenin (TCF/b-cat) (AID 2282965). The note with it: HepG2 TCF/beta-catenin cis-reporter transcription, actives raise or lower the signal. Summed up:
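Using capillary electrophoresis as the read-out, labelled reporter cDNA fragments from transiently transfected HepG2 were sized and quantified. Exposure lasted 24 hours; activity in either direction was referenced to DMSO.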

What is called AC50 is the concentration at which the activity in the assay is half-maximal.

Heat shock factor protein 1 (Homo sapiens), sequence (Q00613 whole entry, looked up): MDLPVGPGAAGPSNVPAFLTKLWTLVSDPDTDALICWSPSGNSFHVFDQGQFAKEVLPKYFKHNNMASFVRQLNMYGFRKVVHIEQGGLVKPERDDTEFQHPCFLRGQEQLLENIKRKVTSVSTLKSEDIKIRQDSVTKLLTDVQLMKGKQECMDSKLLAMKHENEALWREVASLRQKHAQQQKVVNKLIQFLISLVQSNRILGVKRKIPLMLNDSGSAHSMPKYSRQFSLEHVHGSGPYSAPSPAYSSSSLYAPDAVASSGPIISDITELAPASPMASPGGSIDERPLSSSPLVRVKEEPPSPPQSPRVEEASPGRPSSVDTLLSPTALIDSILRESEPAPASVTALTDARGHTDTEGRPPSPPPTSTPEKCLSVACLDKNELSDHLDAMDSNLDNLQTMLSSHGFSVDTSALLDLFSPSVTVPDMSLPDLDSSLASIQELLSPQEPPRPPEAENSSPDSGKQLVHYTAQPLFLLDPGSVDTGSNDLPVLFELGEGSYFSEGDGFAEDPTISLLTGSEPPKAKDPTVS
Signal transducer and activator of transcription 3 (Homo sapiens), sequence (P40763 whole entry, looked up): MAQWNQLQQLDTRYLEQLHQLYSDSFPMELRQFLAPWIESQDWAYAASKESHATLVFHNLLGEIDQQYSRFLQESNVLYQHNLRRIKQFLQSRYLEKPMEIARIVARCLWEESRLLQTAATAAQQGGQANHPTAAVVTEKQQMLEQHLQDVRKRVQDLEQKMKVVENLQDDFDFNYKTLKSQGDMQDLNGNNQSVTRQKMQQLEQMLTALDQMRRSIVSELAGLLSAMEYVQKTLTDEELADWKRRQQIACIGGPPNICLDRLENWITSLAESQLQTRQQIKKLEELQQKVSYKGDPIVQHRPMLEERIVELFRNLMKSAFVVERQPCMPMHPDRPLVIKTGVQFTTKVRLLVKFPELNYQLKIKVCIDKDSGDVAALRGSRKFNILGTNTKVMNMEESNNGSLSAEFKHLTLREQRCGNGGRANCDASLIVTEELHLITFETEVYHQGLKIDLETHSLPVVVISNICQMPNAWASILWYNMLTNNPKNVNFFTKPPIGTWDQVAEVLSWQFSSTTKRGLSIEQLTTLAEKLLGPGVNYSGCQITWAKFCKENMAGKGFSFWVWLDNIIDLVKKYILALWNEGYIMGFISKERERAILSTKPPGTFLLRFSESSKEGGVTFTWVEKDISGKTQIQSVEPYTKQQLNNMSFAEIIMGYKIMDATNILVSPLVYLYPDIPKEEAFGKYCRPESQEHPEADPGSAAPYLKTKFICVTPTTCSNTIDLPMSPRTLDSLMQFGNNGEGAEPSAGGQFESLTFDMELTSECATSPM
Hypoxia-inducible factor 1-alpha (Homo sapiens), sequence (Q16665 whole entry, looked up): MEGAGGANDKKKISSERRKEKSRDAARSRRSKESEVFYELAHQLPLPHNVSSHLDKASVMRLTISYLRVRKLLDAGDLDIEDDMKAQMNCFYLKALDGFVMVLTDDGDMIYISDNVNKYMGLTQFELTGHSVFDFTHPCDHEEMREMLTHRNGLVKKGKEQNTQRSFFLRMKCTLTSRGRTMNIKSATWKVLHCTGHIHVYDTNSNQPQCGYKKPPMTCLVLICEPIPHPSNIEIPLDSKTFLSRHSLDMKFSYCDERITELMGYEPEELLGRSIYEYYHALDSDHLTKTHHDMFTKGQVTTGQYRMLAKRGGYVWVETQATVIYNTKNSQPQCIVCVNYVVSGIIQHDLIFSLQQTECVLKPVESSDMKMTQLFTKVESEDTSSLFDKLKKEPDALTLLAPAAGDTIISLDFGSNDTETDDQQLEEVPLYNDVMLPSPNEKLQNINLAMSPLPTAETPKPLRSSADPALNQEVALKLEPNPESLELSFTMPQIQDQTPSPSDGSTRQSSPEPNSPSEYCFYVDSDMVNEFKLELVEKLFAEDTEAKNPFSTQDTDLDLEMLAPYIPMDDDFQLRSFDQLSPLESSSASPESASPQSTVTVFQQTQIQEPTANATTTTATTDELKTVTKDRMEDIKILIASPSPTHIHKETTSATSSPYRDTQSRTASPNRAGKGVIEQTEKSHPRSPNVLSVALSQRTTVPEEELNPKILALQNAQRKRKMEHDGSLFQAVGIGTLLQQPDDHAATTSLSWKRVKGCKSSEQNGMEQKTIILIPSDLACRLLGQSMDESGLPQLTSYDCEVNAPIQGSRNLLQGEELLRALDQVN
Hepatocyte nuclear factor 6 (Homo sapiens), sequence (Q9UBC0 whole entry, looked up, the tested form may be a part): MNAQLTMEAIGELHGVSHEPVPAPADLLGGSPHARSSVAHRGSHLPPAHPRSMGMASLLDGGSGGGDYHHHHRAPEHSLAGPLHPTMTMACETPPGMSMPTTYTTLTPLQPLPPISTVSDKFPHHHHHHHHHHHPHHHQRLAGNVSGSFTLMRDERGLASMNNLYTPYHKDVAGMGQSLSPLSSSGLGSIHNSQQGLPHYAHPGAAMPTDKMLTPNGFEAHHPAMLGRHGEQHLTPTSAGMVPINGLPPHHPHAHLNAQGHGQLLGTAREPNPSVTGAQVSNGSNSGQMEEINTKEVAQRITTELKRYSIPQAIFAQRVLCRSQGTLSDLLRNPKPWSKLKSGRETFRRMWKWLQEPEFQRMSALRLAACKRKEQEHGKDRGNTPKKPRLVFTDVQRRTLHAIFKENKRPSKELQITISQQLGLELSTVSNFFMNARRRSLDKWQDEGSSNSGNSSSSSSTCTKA
Transcription factor Sp1 (Homo sapiens), sequence (P08047 whole entry, looked up): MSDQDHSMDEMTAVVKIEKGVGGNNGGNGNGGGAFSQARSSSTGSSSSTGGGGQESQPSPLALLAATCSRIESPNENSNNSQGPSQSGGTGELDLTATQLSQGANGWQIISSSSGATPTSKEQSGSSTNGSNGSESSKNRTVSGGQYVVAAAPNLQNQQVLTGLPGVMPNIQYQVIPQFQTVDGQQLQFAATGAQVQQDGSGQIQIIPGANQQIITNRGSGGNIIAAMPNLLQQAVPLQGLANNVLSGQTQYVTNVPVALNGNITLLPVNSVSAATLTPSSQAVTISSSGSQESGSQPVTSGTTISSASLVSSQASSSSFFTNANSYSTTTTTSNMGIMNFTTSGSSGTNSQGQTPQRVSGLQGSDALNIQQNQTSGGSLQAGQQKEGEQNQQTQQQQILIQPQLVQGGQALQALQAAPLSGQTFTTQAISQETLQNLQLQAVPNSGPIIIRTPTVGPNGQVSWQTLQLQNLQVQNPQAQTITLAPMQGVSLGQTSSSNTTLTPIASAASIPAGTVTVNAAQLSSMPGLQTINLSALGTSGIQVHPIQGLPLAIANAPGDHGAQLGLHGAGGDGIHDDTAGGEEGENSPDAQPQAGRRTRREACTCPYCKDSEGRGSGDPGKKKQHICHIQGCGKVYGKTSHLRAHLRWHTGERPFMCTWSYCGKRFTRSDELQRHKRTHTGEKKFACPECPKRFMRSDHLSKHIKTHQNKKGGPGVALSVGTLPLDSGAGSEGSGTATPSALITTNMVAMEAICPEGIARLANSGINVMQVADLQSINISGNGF

On to `ClCc1ccccc1Cl`, for which the compound was classed as inactive in test [1], in test [2], in test [3], in test [6], in test [7] and in test [10]. The outcome in test [13], in test [14], in test [15] and in test [16] was inactive. The AC50 in test [4] is 100 µM (active); in [5], 164 µM (active); in [8], 100 µM (active); in test [9], 38.3 µM (active); in test [11], 120 µM (active); in [12], 100 µM (active). Moreover, in [17], the AC50 is 100 µM (active).

In the case of `c1ccc2sc(SNC3CCCCC3)nc2c1`, the compound was classed as inactive in test [1], in [2], in [4], in test [7], in [18] and in test [10]. For the same compound, the call in test [11], in test [13], in [14], in [20], in test [15] and in [17] was inactive. Further, the AC50 is 100 µM (active) in test [3]; 159 µM (active) in test [5]; 119 µM (active) in test [6]; 154 µM (active) in [8]; 184 µM (active) in test [12]; 148 µM (active) in test [19]. For the same compound, in test [16], the AC50 was 34.4 µM (active).

Consider `NC(=O)c1ccc(N)nc1`, for which the compound was classed as inactive in test [1], in test [2], in test [3], in test [4], in test [5] and in [6]. Moreover, the outcome in test [7], in [8], in [9], in test [18], in test [10] and in test [11] was inactive. The outcome in test [12], in test [13], in test [14], in test [15] and in test [17] was inactive.

For the compound `CC1(C)COP(Oc2ccccc2)OC1`, the call in [1], in test [2], in [3], in [4], in test [5] and in test [6] was inactive. The result in [7], in test [8], in test [9], in test [10], in test [11] and in test [12] was inactive. Further, the compound was called inactive in test [19], in test [13], in [14], in [20], in [15] and in test [16]. The call in test [17] was inactive.

Consider `CN(N=O)c1ccc([N+](=O)[O-])cc1`, for which the compound was classed as inactive in [1], in test [2], in [3], in [4], in test [5] and in test [6]. Also, the outcome in [7], in test [8], in test [18], in [10], in [11] and in test [12] was inactive. The outcome in test [13], in test [14], in test [20], in [15], in [16] and in test [17] was inactive. Further, in [9], the AC50 is 18.6 µM (active).

Consider `CCC(C)(C#N)N=NC(C)(C#N)CC` (stereo unspecified), for which the call in [1], in test [2], in test [3], in [4], in test [5] and in test [6] was inactive. Also, the result in test [7], in test [8], in test [18], in test [10], in [12] and in test [13] was inactive. For the same compound, the outcome in test [14], in test [15] and in test [16] was inactive. For the same compound, the AC50 in test [9] is 22 µM (active).

With `BrCc1ccc(Br)cc1`, the call in test [1], in test [2], in test [3], in test [4], in test [5] and in test [6] was inactive. Moreover, the outcome in test [7], in test [8], in test [9], in test [18], in test [10] and in [12] was inactive. Moreover, the result in test [19], in test [13], in [14], in test [20], in test [15] and in test [16] was inactive. Further, the outcome in test [17] was inactive.
